Assay outcomes: PubChem BioAssay, The Scripps Research Institute Molecular Screening Center
FBW7 activator = human FBW7 E3 ligase activation, primary screen; AlphaScreen FBW7–phospho-cyclin E peptide binding, activator screen; Q969H0; 0.13% of 650,000 active; normalized activity (activation), % at 26.1 µM; in the data active means normalized activity above about 1.9%;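 further: purified mutant Fbw7 with reduced substrate affinity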
MITF inh = blocks human microphthalmia-associated transcription factor; inhibition, % at 2.6 µM; O75030; AlphaScreen MITF homodimerization, bead proximity signal; 0.91% of 650,000 active; in the data active means inhibition above about 50%;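 further: 0% = vehicle wells with protein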
Target sequence (O75030 whole entry, looked up): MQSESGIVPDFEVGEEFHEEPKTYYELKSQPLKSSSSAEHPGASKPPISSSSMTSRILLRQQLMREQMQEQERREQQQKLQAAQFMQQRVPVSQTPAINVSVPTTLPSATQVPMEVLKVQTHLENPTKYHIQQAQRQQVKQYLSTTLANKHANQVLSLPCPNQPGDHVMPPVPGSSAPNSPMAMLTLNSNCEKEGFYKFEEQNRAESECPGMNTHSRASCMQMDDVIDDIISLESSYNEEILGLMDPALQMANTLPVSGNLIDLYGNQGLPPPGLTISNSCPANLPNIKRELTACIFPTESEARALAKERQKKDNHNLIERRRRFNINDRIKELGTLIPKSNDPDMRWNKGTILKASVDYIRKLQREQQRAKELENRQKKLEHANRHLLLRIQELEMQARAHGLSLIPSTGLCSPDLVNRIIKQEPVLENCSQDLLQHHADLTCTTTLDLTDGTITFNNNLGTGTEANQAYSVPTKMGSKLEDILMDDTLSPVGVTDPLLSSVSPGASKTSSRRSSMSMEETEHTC
GPR151 activ = human GPR151 activation. Q8TDV0. PathHunter beta-arrestin GPR151 cells, luminescence. activation, % at 11.2 µM. 1% of 650,000 active; in the data active means activation above about 4.9%;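 further: 0% = median of compound wells and 100% = cells with positive control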
TEAD-YAP block = TEAD-YAP interaction inhibition | HEK-TIYL cells, TEAD-Gal4/YAP UAS-luciferase luminescence | inhibition, % at 9.12 µM | 1.4% of 640,000 active; in the data active means inhibition above about 32%;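 further: 0% = median of test compound wells and 100% = reference inhibitor wells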
* = called active by the depositor. Compounds with a hit are over-represented: about 3.4% of the library has one in this group of screens.

SMILES | FBW7 activator | MITF inh | GPR151 activ | TEAD-YAP block
CN(C)C(=O)CSc1nnc(-c2ccco2)o1 | 0 | -11 | -1 | -15
O=C(/C=C/c1ccc2c(c1)OCO2)N1CCC(c2nc3ccccc3[nH]2)CC1 | 0 | 3 | -1 | -6
COc1ccc2c(c1)CC(c1nc3c(OCCN(C)C)cc(-c4cn[nH]c4)cc3s1)CO2 (stereo not drawn) | -1 | 47 | 1 | 73*
Cc1nn(Cc2ccccc2)c(=S)n(Cc2ccccc2)c1=O | 1 | 8 | 0 | -4
CCOC(=O)c1c(NC(=O)c2ccc(S(=O)(=O)N3CCCC(C)C3)cc2)sc2c1CCN(CC)C2 (stereo not drawn) | 0 | -10 | 0 | -9
CCCC1=Nc2cc(C(=O)NCCOC)ccc2Sc2ccccc21 | 0 | 9 | 0 | 51*
CCCc1[nH]nc2c1C(c1c(OC)cc(OC)cc1OC)C(C#N)=C(N)O2 (stereo not drawn) | 0 | 12 | 1 | 3
CCOC(=O)c1c(NC(=O)/C=C/C(=O)O)sc(C)c1-c1ccc(Cl)cc1 | 0 | 10 | 0 | 41*
COc1ccc(C2=N/C(=C\c3ccc([N+](=O)[O-])cc3)C(=O)O2)cc1[N+](=O)[O-] | 0 | 22 | -2 | 1
CCC(C)(C)n1nnnc1C(c1ccc(O)cc1)N1CCc2ccccc2C1 (stereo not drawn) | 0 | -2 | 1 | 77*
Cc1ccc(/C=C2/SC(=S)N(CCCC(=O)O)C2=O)cc1 | 0 | -4 | 1 | 86*
O=C(c1ccc(-c2ccccc2)cc1)N1CCN(Cc2ccncc2)CC1 | 0 | 7 | 2 | -34
COc1cccc2cc(-c3csc(NC(=O)c4ccccc4Cl)n3)oc12 | 0 | -12 | 2 | -2
CCN1CCN(C(=O)NCc2noc3ccc(C)cc23)CC1 | 0 | 7 | -1 | 9
Nc1nc(Nc2ccc(N3CCOCC3)cc2)cc(Nc2nccc3ccccc23)n1 | 0 | 17 | 1 | 40*
N#Cc1ccc(N2CCc3ccccc3C2)c([N+](=O)[O-])c1 | 0 | 1 | 0 | -5
Cc1ccc(Nc2nc(-c3c(C)nc4cc(C)ccn34)cs2)c(C)c1 | 0 | -1 | -1 | 42*
COc1ccc(S(=O)(=O)Nc2cc3c(C(C)=O)c(C)oc3c3ccccc23)cc1 | 0 | -3 | 3 | 69*
CCCCCCCCCCCCC[N+](C)(C)Cc1ccccc1 | 0 | 24 | 1 | 38*
Fc1cnc(N/N=C/c2cccs2)nc1N1CCOCC1 | 0 | 8 | -4 | 45*
O=C(CSc1nc2ccccc2s1)Nc1ccccc1Oc1ccccc1 | 0 | -17 | 1 | -5
O=C(O)c1cccc(NC(=S)N/N=C/c2cccc(O)c2)c1 | 0 | 8 | 1 | 15
C=C1c2cccc(O)c2C(O)=C2C(=O)C3(O)C(O)=C(C(N)=O)C(=O)C(N(C)C)C3C(O)C12 (stereo not drawn) | 0 | 111* | -2 | 17
COc1ccc(-n2nnnc2C2(Nc3cccc(Cl)c3)CCCCC2)cc1 | 0 | -5 | 1 | 48*
CC(C)(C)C(=O)NC1CCN(Cc2nnnn2Cc2ccco2)CC1 | 0 | -1 | -5 | 71*
SMILES | FBW7 activator | MITF inh | GPR151 activ | TEAD-YAP block
CCN1/C(=C/c2ccc3cc(NC(C)=O)ccc3[n+]2CC)Sc2ccccc21 | -1 | 6 | 0 | 52*
Cc1nn(C)c(C)c1-c1nc(NC2CC2)c2ncn(-c3ccsc3)c2n1 | 0 | 1 | 2 | 40*
COC(=O)C1=C(C)N(c2cccc(Cl)c2)C(=O)/C1=C\c1cc2c(cc1Br)OCO2 | 0 | -8 | 0 | -1
c1ccc(-n2cnc3c(NCc4nc5ccccc5[nH]4)nc(-c4csc5ccccc45)nc32)cc1 | 6.9* | -3 | -1 | -10
CC(C)(C)c1ccc(OCCON2C(=O)CCC2=O)c(Cl)c1 | 0 | -28 | 3 | 2
COc1cccc(/C=C2\C(=O)ON=C2C)c1OCc1ccccc1Cl | 0 | 74* | 0 | -17
COc1ccc2cc(-c3nc4ccccc4[nH]3)c(=Nc3ccc(C(N)=O)cc3)oc2c1 | 0 | -8 | -7 | 66*
CC1Cc2ccccc2N1CC(=O)Nc1sc2c(c1C#N)CCC2 (stereo not drawn) | 0 | -2 | 1 | 38*
Cc1nn(-c2ccccc2)c(N2CCCCC2)c1/C=N/Nc1ccccn1 | 0 | 7 | -1 | 61*
CNC(=O)C(=O)NCCC1CCCCN1S(=O)(=O)c1ccc(C)cc1 (stereo not drawn) | 0 | 3 | 1 | 2
Cc1ccc(S(=O)(=O)N(CC(=O)NCc2ccncc2)Cc2ccccc2)cc1 | 1.9* | 24 | -1 | -2
Cc1ccc(NC(=O)c2ccccc2)s1 | 0 | 3 | -5 | 57*
COc1cccc(OC)c1C(=O)Nc1ccc2c(c1)OCCO2 | 0 | 4 | 0 | -7
N#C/C(=C\c1cccs1)C(=O)Nc1ccc2c(c1)OCCO2 | 0 | 18 | -4 | -3
O=C(Nc1ccc(Cl)cc1)c1cc2ccccc2cc1NS(=O)(=O)c1ccccc1 | 0 | 11 | 1 | 53*
Cc1ccc2nc(-c3cc4ccccc4oc3=N)[nH]c2c1 | 0 | -28 | -7 | 93*
Cc1cccn2c(=O)c3c(nc12)CCN(C(=O)Nc1cccc(F)c1)C3 | 0 | 7 | 0 | -2
Cc1cc(Nc2c(C)cccc2C)n2ncnc2n1 | 0 | 0 | -1 | -5
C[C@H]1C(=O)N(C)CCN1C(=O)c1cc(COc2cccc3cnccc23)on1 | 0 | -10 | 2 | 36*
O=C1NC2(CCN(C(=O)C3(c4ccc(Cl)cc4)CC3)CC2)Oc2ccccc21 | 0 | -11 | -1 | -1
O=C(COC(=O)c1cc2c3c(c1)C1C=CCC1CN3CC1CC=CC21)c1ccc(Br)cc1 (stereo not drawn) | 0 | -8 | 1 | 3
Cc1ccc(N2C(N)=C(C#N)C(c3ccc(Br)s3)C3=C2CC(C)(C)CC3=O)cc1 (stereo not drawn) | 0 | 2 | 1 | -7
COc1cccc(/C=N\Nc2ncc(F)c(N3CCOCC3)n2)c1O | -1 | 86* | 1 | 41*
CCOc1cccc2c1NC(c1ccc(C(=O)O)cc1)C1CC=CC21 (stereo not drawn) | -2 | 59* | 0 | -8
COc1ccc(-n2nc(C(=O)Nc3nc4ccccc4s3)c3ccccc3c2=O)cc1 | 0 | -3 | -2 | -8
SMILES | FBW7 activator | MITF inh | GPR151 activ | TEAD-YAP block
Nc1cccc(-c2nc(NCCO)c3ncn(-c4ccsc4)c3n2)c1 | 0 | 10 | -2 | 63*
O=C(c1cc(COc2ccc3ncccc3c2)on1)N1CCC(N2CCSCC2)CC1 | 0 | -10 | 1 | 43*
O=C1CCCN1CCCNc1nc(Nc2ccccc2)nc2c1ncn2-c1ccsc1 | 0 | 9 | 1 | 65*
CCCCn1c(CNC(=O)c2ccccc2OC)nnc1SCC(=O)Nc1sc(C(=O)OCC)c(C)c1C(=O)OCC | 0 | -2 | 0 | 7
CSc1nc(Cl)c(Cc2ccc(OCC(C)C)cc2)c(Cl)n1 | 1 | 16 | -1 | 17
c1ccc2[nH]c(-c3nc4ccccc4o3)nc2c1 | 0 | 10 | -11 | 84*
CCN1CCN(C2=CC(=[N+]3CCCC3)CC(C)(C)C2)CC1 | 0 | -8 | 2 | 6
C=CCN1C=C/C(=C\C=C(C#N)C#N)c2ccccc21 | -2 | 68* | -2 | 13
C#CCN(CC#C)c1ccc(Cl)cc1 | 0 | -5 | 0 | 1
CCOc1cc2c(c([N+](=O)[O-])c1)NC(C(=O)O)C1CC=CC21 (stereo not drawn) | -1 | 73* | -1 | 13
CSc1ccccc1C(=O)NCCN1Cc2ccccc2OC(C)C1 (stereo not drawn) | 0 | -17 | 0 | -3
Cc1cnc(Nc2ccncc2)nc1NCc1ccccc1 | 0 | 21 | 1 | 40*
COc1ccc(OC(C)C(=O)Nc2ccc(C)cc2C)cc1 (stereo not drawn) | 0 | 10 | -2 | 3
